Screening data deposited in PubChem BioAssay by National Center for Advancing Translational Sciences (NCATS).
Sm TGR inh: blocks Schistosoma mansoni thioredoxin glutathione reductase; Q962Y6; purified TGR, DTNB reduction, TNB absorbance 405 nm; Potency, µM (doses to about 114 µM), without a hit: at the top dose activity change, negative = inhibition, most hits filed as inhibitors; 3% of 360,000 active; active = well fitted inhibition curve with a large enough effect; inconclusive = small, poorly fitted or top-dose-only effect; inactive = no such curve, though single readings can be large or run the other way; also: % is scaled to controls: 0 for no effect and ±100 for the full control effect; nearly all actives have a fitted effect of over 60% in size
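TGR 20 nM + NADPH 100 uM (dispensed conc.), cpd preinc 15 min RT; start with NADPH (500 uM addition) then DTNB (15 mM addition). Kinetic TNB absorbance, 405 nm filter. Four-parameter Hill fit across titration.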
SARS PLP yeast: blocks SARS-CoV papain-like protease in a yeast assay; S. cerevisiae expressing SARS-CoV PLpro, growth rescue; Potency, µM (highest dose often 32.9 µM), for inactives: top-dose activity, positive = growth rescue, most hits filed as activators; 0.19% of 330,000 active; calls by dose curve; also: 0% is about no effect; nearly all actives have a fitted effect of over 55% in size
An asterisk follows results filed as active; u = inconclusive; x = no result given; [ ] = dose if it differs, or a comment. Most compounds without a hit are left out; they make up all but 3% or so of the library. Potency is read from the fitted curve at half-maximal effect.

SMILES | Sm TGR inh | SARS PLP yeast
COc1ccc(NC(=O)/C=C/c2ccco2)cn1 | 8.91µM* | 3.0%
Cc1ccc(-n2c3c(c(=O)[nH]c2=O)C(NC(=O)c2ccccc2F)(C(F)(F)F)C(=O)N3)cc1C (centres undefined) | 6.1% | x
COc1ccc(C#Cc2c(-c3ccccc3)n(C)c3ccccc23)cc1 | x | -2.4%
COC(=O)c1ccccc1NC(=O)c1ccc(-c2nc(COc3ccccc3)c(C)o2)cc1 | -6.3% | x
O=C(Cn1ncc(Cl)c(Cl)c1=O)N1CCc2ccccc21 | 15.8µM* | -1.1%
O=C(Cc1ccc(N(CCCl)CCCl)cc1)NC(Cc1ccc(Cl)cc1)C(=O)O (centres undefined) | u | -6.6%
COc1cc(C(O)C(=O)O)ccc1O (centres undefined) | 10µM* | x
O=C(NC(=S)Nc1ccc2c(c1)OCCO2)c1ccccc1F | u | -0.3%
CC(=O)Nc1ccc(S(=O)(=O)NCC2CCC(C(=O)NCCc3ccc(C)cc3)CC2)cc1 (centres undefined) | 7.7% | x
O=C1c2ccccc2NC(c2ccc([N+](=O)[O-])cc2)N1O (centres undefined) | 17.7% | u
Cc1nc2nc[nH]n2c(=O)c1NS(=O)(=O)c1ccc(Br)cc1 | 2.7% | x
COC(=O)C1(Cc2ccc(O)cc2)OC(=O)C(O)=C1c1ccc(O)cc1 (centres undefined) | 15.8µM* | 1.0%
O=C(Nc1ccccc1C(=O)OCc1cc(=O)n2ccsc2n1)c1cccc(F)c1 | -0.3% | x
NC(Cc1ccc(OC(F)F)cc1)C(=O)O (centres undefined) | 35.5µM* | 0.7%
CC(=O)N1CCc2c(sc3c2c(=O)n(-c2cccc(Cl)c2)c(=O)n3Cc2ccc(F)cc2Cl)C1 | 10.2% | x
CCCCOc1ccc(CNC(=O)c2cc3n(n2)CCCN(Cc2ccc(C)cc2)C3=O)cc1 | -2.8% | x
Cc1ccc(CNC(=O)CCCn2c(=O)c3ccccc3n(Cc3ccc(Cl)cc3)c2=O)cc1 | -2.9% | x
CC1CCN(CC(=O)NNC(=O)c2cccc(Br)c2)CC1 | 3.8% | -3.0%
CC(=O)N1c2ccccc2C(=O)C1N1CCN(c2cccc(C)c2C)CC1 (centres undefined) | -1.5% | x
CCOc1ccc(N2C(=O)CC(N3CCN(c4ccc(Cl)cc4)CC3)C2=O)cc1 (centres undefined) | 3.16µM* | -23.9%
CCC(=O)C1=C(c2ccc(Cl)cc2)N(C(=O)CC)n2c(C)nnc2S1 | -9.6% | x
CCOC(=O)N1CCC(NC(=O)CS(=O)(=O)Cc2nc(-c3ccccc3Cl)oc2C)CC1 | -32.5% | -1.0%
CC(C)CC(=O)Nc1ccc(C(=O)CN2CCC(C)CC2)cc1 | 20µM* | -2.0%
COc1cc(/C=C/C(=O)OC(C)C(=O)Nc2ccc(Cl)cn2)ccc1OC(F)F (centres undefined) | x | -6.6%
Cc1ccc(SC(CC(=O)c2ccc(F)cc2)C(=O)O)cc1 (centres undefined) | 0.501µM* | -1.2%
SMILES | Sm TGR inh | SARS PLP yeast
COc1cccc(-c2cc(C(=O)NCCc3ccc(C)cc3)[nH]n2)c1 | -6.2% | x
CC1CCc2c(sc(NC(=O)CCCOc3ccc(C(C)(C)C)cc3)c2C(N)=O)C1 (centres undefined) | -19.0% | x
CCCCN(C)CCCNC(=O)CN1C(=O)COc2ccc(S(=O)(=O)N3CCC(C)CC3)cc21 | -0.8% | x
O=C(CSc1ccc2ccccc2c1)NCCc1ccc(O)c(O)c1 | 11.2µM* | -0.8%
Cc1cc(C)cc(Nc2cc(-c3ccccc3)nc(C)n2)c1 | -3.5% | x
O=C(/C=C/c1ccco1)NC(=S)Nc1nc(-c2ccc3ccccc3c2)cs1 | -4.8% | 7.8%
COc1ccccc1-c1nnc(NC(=O)CCS(=O)(=O)c2ccccc2)o1 | 39.8µM* | -3.5%
Cc1ccccc1NC(=S)c1ccc2ccccc2n1 | 50.1µM* | -24.9%
COc1ccc(N=C2S/C(=C\c3ccc(C)o3)C(=O)N2CC(C)C)cc1 | u | 8.9%
CN=c1scc(-c2ccco2)n1/N=C/c1ccc(O)c(O)c1 | 10µM* | -3.5%
CC1(C)c2ccccc2N2CCC(=O)NC21/C=C/c1ccco1 (centres undefined) | 25.1µM* | -7.6%
O=C(Cn1ncc(Cl)c(Cl)c1=O)N1CCN(Cc2ccccc2)CC1 | 8.91µM* | 0.3%
COC(=O)CCc1ccc(O)cc1 | -10.3% | -3.2%
Cc1[nH]c(=O)[nH]c(=O)c1/C=N/NC(=O)CCNC(=O)OC(C)(C)C | 17.3% | 3.4%
COc1ccc(C(=O)NCC(=O)Nc2cccc(S(=O)(=O)NCc3ccco3)c2)cc1OC | 44.7µM* | 0.0%
CC(=O)CS(=O)(=O)c1ccc(Oc2ccc(S(=O)(=O)CC(C)=O)cc2)cc1 | -31.1% | 15.6%
O=S(=O)(Cc1noc(-c2ccc(Cl)cc2)n1)Cc1ccco1 | 50.1µM* | -0.4%
COc1ccccc1N1CCN(C2CC(=O)N(c3cccc(Br)c3)C2=O)CC1 (centres undefined) | 44.7µM* | -29.4%
COc1ccc(OC)c(CNc2ncnc3c2nc2n3CCCC2)c1 | 3.2% | x
COc1cccc(CNC(=O)CN2C(=O)COc3ccc(S(=O)(=O)Nc4ccccc4)cc32)c1 | -1.5% | x
Cc1ccc(CN2CCCn3nc(C(=O)NCc4ccc(N(C)C)cc4)cc3C2=O)cc1 | 2.1% | x
Cc1ccc(NNS(=O)(=O)c2ccc(C)cc2)cc1 | 7.94µM* | -24.3%
CCN(CCCNC(=O)c1nn(-c2ccc(OC)cc2)c(=O)c2c1c1ccccc1n2C)c1ccccc1 | 11.3% | x
O=C(NCC#CCOCc1ccccc1)c1ccccc1 | 7.08µM* | 5.0%
COc1ccc(CNC(=O)c2cc3ccccn3n2)c(OC)c1 | -0.3% | x
SMILES | Sm TGR inh | SARS PLP yeast
CCC(=O)Nc1ccc(C(=O)CN2CCC(C)CC2)cc1 | 31.6µM* | 1.3%
Cc1cccc(C(=O)N2c3ncnn3C3(CCCCC3)[C@@H]3CCCC[C@@H]32)c1 | 5.1% | x
Cc1cccnc1NC(=S)NC(=O)/C=C/c1ccco1 | u | 20.8%
CCOc1cccc2sc(NC(=O)CCS(=O)(=O)c3ccccc3)nc12 | -29.3% | -4.5%
O=C(/C=C/c1ccco1)NC(=S)Nc1cc(C(F)(F)F)ccc1N1CCOCC1 | u | 6.0%
CC(=O)[C@@H]1[C@@H]2C(=O)N(C3CCCCC3)C(=O)[C@@H]2C2c3ccccc3C=CN21 (some centres undefined) | 25.1µM* | -2.5%
COc1ccc2ccccc2c1/C=N/NC(=O)c1cccc(Br)c1 | 2.8% | -23.7%
Cc1cc(C)c2c(n1)SCC(=O)N2CC(=O)Nc1cccc(C)c1C | 4.5% | x
Cn1c(SCC(=O)Nc2nc3ccccc3s2)ncc(C(=O)Nc2ccc(Cl)cc2)c1=O | 11.6% | x
CC(=O)Nc1ccc2nc3c(=O)n(C)c(=O)n(C)c3nc2c1C | -2.5% | x
Cc1ccc(Cl)cc1-n1c(=O)c2sc3ccccc3c2n(CC(=O)NC2CCCC2)c1=O | 5.4% | x
CSc1cccc(NC(=S)N2CCC(N(C)C3CCCCCC3)CC2)c1 | 50.1µM* | -0.9%
COc1cccc(N2CCN(C(=O)CCS(=O)(=O)c3ccc4c(c3)oc(=O)n4C)CC2)c1 | 25.1µM* | -4.7%
COc1ccc(NC(=O)c2cn(CC(C)C)c(=O)c3cc(OC)c(OC)cc23)cc1Cl | 1.4% | x
Cc1nc2sc3c(c2c(=O)n1NC(=O)CCBr)CCCC3 | 39.8µM* | -1.9%
Cc1ccc(/C=C/C(=O)OC(C)C(=O)Nc2ccc(Cl)cn2)o1 (centres undefined) | 12.6µM* | -11.5%
CN(C)CCCNCC(=O)c1c(-c2ccccc2)n(C)c2ccccc12 | 50.1µM* | -6.3%
Cc1cccc(NC(=O)c2ccc(S(=O)(=O)NCc3ccco3)cc2)n1 | -0.9% | -18.6%
